Data taken from PubChem BioAssay.
Calls of active or inactive are those of the source. Unless noted, how the calls were made is not given here.

Tests used:
[1] = compounds binding Alexa647 anti-His antibody – biochemical, small-molecule microarray, 635 nm fluorescence, artefact control for SMM control protein annotation, primary screen (AID 1128); details: higher = more signal;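 further: score merges feature fluorescence with signal-to-noise for each printed compound spot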
[2] = system: Human papillomavirus type 1a E7 protein (residues 1-88); experiment: HPV1a E7 small-molecule binders, primary screen, biochemical, small-molecule microarray, residues 1-88, 635 nm (AID 1129); details: small-molecule microarray binding, fluorescence 635 nm; higher = more signal
[3] = molecular target: Focal adhesion kinase 1 (Homo sapiens) (UniProt Q05397); experiment: PTK2 protein binding on printed compound slides – biochemical, small-molecule microarray, 635/667 nm fluorescence, BSA, DTT, primary screen (AID 1130); details: 635 nm fluorescence, higher = more signal;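 further: composite of spot emission at 667 nm and signal to noise over triplicate slides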
[4] = system: Fibrinogen (Alexa647-labelled); experiment: Alexa647-fibrinogen binding to printed small molecules – biochemical, small-molecule microarray, 635/667 nm fluorescence, artefact control for SMM control-protein annotation, profiling panel (AID 1131); details: fibrinogen-A647 binding fluorescence, higher = more signal;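 further: z-score merges 667 nm fluorescence with per-spot signal-to-noise over triplicate slides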
[5] = molecular target: Follistatin (Homo sapiens) (UniProt P19883); experiment: FST protein binding to printed compounds – biochemical, small-molecule microarray, 635/667 nm fluorescence, primary screen (AID 1132); details: 635 nm fluorescence, higher = more signal
[6] = molecular target: Fibroblast growth factor 2 (Homo sapiens) (UniProt P09038); experiment: basic fibroblast growth factor binding to printed compounds – biochemical, small-molecule microarray, 635/667 nm fluorescence, primary screen (AID 1133); details: FGF2, fluorescence 635/667, higher = more signal
[7] = JC-1 mitochondrial potential readout, lung cancer cells – cell-based, A549, JC-1 fluorescence, basal, 24 h, 100 nL, profiling panel (AID 1138); details: higher = more signal;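 further: A549 lung adenocarcinoma cells under basal conditions with no added stimulus; test concentration not given here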
Lefty1 = Lefty1 protein binding to printed compounds – biochemical, small-molecule microarray, 635/667 nm fluorescence, primary screen (AID 1139); details: fluorescence 635/667, higher = more signal
[8] = system: wheat germ agglutinin (Triticum aestivum), Alexa647-labelled; experiment: Alexa647-WGA lectin binding to printed small molecules – biochemical, small-molecule microarray, 635/667 nm fluorescence, artefact control for SMM control-protein annotation, profiling panel (AID 1140); details: WGA-A647 binding, 635 nm fluorescence, higher = more signal;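 further: score merges 667 nm feature emission with signal to noise over triplicate slides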
[9] = molecular target: Luciferin 4-monooxygenase (Photinus pyralis) (UniProt P08659); experiment: inhibition of purified Photinus pyralis luciferase – biochemical, luminescence, purified enzyme, 2006 set, primary screen (AID 1141); details: purified firefly luciferase, SteadyGlo luminescence, 30 min; higher = more signal, called active from +8 up or from −8 down;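 further: cell-free assay with purified firefly luciferase at 100 ng per well in PBS; test concentration not given here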
[10] = system: Wnt5a (protein binding on small-molecule microarray); experiment: small molecules binding Wnt5a protein – biophysical, small-molecule microarray, 635/667 nm fluorescence, primary screen (AID 1142); details: 635 nm fluorescence, higher = more signal;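 further: fluorescence read at 667 nm with signal to noise per printed feature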
[11] = ATP-based viability of Huh7 replicon cells – cell-based, CellTiter-Glo luminescence, basal, 48 h, cytotoxicity control for HCV replication inhibitor project, primary screen (AID 1143); details: higher = more signal, called active from +8 up or from −8 down;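 further: Huh7 hepatoma cells carrying a hepatitis C replication reporter with no stimulus; test concentration not given here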
[12] = Pseudomonas biofilm growth suppression – PAO1 strain, BacTiter-Glo luminescence, LB-PBS, primary screen (AID 1144); details: P. aeruginosa PAO1 biofilm, 12 h, higher = more signal
[13] = basal CRE-LacZ reporter activity in PC12 – cell-based, unstimulated, primary screen (AID 1145); details: no forskolin, luminescence, 4.5 h, higher = more signal, called active from +8 up or from −8 down
[14] = forskolin-driven CRE-LacZ activity in PC12 – cell-based, CRE-LacZ reporter, forskolin-stimulated, primary screen (AID 1146); details: luminescence, 4.5 h, higher = more signal, called active from +8 up or from −8 down;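 further: PC12 cells with 6xCRE LacZ reporter stimulated by forskolin 10 µM; beta-galactosidase reporter signal reflecting CREB driven transcription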
[15] = molecular target: Streptavidin (Streptomyces avidinii) (UniProt P22629); experiment: compounds binding control protein streptavidin – biophysical, small-molecule microarray, 635/667 nm fluorescence, artefact control for SMM compound annotation, primary screen (AID 1147); details: higher = more signal;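 further: signal reflects streptavidin binding to arrayed compounds as a control protein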
[16] = probe aInhba binding on compound microarray – biochemical, small-molecule microarray, 635/667 nm fluorescence, primary screen (AID 1148); details: higher = more signal;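 further: score merges 667nm spot fluorescence with signal-to-noise for antibody binding to printed compounds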
Torsin-1A (Homo sapiens) [17] = molecular target: Torsin-1A (Homo sapiens) (UniProt O14656); experiment: TOR1A wild-type binding on microarray – cell lysate, small-molecule microarray, lysate, 635/667 nm, primary screen (AID 1149); details: COS7 hTOR1A-WT lysate, 635 nm fluorescence, higher = more signal
Torsin-1A (Homo sapiens) [18] = molecular target: Torsin-1A (Homo sapiens) (UniProt O14656); experiment: torsin A mutant lysate binding on microarrays – cell lysate, small-molecule microarray, COS7 lysate, 635/667 nm fluorescence, primary screen (AID 1150); details: COS7 hTOR1A mutant lysate, 635 nm fluorescence, higher = more signal;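 further: score pools 667 nm emission and signal to noise measuring lysate protein binding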
[19] = system: Sonic hedgehog protein (Shh); experiment: Sonic hedgehog microarray binding compounds – biochemical, small-molecule microarray, 635/667 nm fluorescence, primary screen (AID 1151); details: 635 nm fluorescence, higher = more signal;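 further: Shh protein binding to compounds spotted on small-molecule microarray slides; score combines spot fluorescence intensity with signal-to-noise across triplicate slides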

Chain of Luciferin 4-monooxygenase (Photinus pyralis) (P08659 whole entry, looked up): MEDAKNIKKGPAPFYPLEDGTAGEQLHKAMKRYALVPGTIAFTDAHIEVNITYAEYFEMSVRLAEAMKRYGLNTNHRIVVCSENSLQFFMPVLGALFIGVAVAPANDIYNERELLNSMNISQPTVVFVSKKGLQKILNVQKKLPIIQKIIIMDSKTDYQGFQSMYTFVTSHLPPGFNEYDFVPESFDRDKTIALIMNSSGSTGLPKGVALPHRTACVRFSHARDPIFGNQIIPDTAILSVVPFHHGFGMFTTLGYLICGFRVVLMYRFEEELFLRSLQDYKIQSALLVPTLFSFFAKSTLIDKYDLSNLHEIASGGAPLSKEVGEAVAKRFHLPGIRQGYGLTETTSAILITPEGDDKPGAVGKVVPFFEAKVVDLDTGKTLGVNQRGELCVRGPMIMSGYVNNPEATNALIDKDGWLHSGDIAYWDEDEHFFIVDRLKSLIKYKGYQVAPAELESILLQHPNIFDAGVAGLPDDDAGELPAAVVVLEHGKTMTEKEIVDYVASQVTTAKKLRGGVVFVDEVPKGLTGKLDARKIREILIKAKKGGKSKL
Chain of Focal adhesion kinase 1 (Homo sapiens) (Q05397 whole entry, looked up): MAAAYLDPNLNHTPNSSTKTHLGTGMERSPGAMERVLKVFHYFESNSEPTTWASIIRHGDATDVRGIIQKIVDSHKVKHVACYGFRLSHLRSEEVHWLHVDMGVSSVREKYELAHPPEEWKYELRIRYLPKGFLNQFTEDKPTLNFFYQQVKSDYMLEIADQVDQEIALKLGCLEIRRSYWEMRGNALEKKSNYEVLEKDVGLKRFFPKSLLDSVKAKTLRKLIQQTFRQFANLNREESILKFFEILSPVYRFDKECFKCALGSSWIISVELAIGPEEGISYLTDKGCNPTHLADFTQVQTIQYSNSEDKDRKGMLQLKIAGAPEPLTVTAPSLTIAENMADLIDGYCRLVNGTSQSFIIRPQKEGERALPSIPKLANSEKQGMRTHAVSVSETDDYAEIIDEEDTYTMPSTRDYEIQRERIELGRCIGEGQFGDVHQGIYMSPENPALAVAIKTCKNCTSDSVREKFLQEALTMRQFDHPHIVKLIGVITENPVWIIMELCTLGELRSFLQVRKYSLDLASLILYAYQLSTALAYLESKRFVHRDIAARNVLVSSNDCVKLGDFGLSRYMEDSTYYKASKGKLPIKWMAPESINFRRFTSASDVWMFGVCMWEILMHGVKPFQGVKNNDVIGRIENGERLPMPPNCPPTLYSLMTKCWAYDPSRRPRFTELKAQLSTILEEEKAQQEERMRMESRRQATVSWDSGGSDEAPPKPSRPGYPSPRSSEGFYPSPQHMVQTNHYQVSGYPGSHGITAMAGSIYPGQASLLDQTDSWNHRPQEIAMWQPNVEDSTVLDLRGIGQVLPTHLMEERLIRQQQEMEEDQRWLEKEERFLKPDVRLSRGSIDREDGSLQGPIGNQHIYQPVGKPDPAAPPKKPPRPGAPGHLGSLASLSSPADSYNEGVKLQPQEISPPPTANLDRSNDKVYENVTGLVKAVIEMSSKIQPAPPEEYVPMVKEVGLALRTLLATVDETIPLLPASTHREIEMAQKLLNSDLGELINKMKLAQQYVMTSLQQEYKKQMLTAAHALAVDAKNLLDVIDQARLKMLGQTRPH
Chain of Streptavidin (Streptomyces avidinii) (P22629 whole entry, looked up): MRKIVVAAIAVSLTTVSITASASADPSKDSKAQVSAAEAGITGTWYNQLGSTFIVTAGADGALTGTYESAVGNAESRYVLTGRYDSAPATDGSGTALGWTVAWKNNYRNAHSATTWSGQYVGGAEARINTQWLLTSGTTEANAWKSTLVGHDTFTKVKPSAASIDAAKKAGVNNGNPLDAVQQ
Chain of Follistatin (Homo sapiens) (P19883 whole entry, looked up): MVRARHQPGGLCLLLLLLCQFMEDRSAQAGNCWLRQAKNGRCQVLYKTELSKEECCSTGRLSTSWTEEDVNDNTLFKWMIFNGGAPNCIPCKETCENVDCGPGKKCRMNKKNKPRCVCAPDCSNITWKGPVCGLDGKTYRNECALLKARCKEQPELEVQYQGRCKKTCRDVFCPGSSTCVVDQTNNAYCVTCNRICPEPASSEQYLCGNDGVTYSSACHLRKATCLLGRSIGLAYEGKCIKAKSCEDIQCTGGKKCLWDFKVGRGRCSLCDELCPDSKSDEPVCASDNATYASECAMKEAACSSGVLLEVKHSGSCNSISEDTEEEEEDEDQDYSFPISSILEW
Chain of Fibroblast growth factor 2 (Homo sapiens) (P09038 whole entry, looked up): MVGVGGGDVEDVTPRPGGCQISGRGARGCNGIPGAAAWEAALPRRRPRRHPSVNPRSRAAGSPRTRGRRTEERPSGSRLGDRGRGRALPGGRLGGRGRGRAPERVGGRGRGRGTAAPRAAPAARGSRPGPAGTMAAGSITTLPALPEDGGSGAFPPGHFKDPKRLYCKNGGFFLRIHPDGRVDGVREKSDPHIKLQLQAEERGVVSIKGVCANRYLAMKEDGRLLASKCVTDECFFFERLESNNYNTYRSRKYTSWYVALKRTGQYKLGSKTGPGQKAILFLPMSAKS
Chain of Torsin-1A (Homo sapiens) (O14656 whole entry, looked up): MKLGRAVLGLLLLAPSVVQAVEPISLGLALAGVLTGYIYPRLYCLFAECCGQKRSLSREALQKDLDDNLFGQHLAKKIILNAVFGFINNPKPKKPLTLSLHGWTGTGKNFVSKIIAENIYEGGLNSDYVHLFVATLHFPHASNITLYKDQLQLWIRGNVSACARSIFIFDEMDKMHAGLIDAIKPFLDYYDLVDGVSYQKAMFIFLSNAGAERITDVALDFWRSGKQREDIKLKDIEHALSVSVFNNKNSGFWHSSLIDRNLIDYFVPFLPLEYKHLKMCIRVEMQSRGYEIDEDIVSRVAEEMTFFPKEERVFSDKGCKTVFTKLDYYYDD

COc1ccc(C(=O)Nc2cccc(CN3C(=O)[C@@]4(O[C@@H](CC(=O)N(CCO)Cc5ccccc5)[C@H]([Si](C)(C)c5ccc(OC)cc5)[C@H]4C)c4ccccc43)c2)cc1
composite z-score [1]: 0.696
composite z-score [2]: 1.01
composite z-score [3]: 0.16
composite z-score [4]: 0.193
composite z-score [5]: 0.99
composite z-score [6]: 1.08
z-score [7]: -0.106
composite z-score (Lefty1): 1.18
composite z-score [8]: 0.289
z-score [9]: -1.75 (inactive)
composite z-score [10]: -0.198
z-score [11]: -4.44 (inactive)
z-score [12]: -0.244 (inactive)
z-score [13]: 3.3 (inactive)
z-score [14]: -0.76 (inactive)
composite z-score [15]: -0.503
composite z-score [16]: -0.101
composite z-score (Torsin-1A (Homo sapiens) [17]): 0.479
composite z-score (Torsin-1A (Homo sapiens) [18]): 1.16
composite z-score [19]: 1.51

C=C(/C(=C/C[C@@H](OC(=O)c1ccncc1)c1cccc(OCCO)c1)c1cnc2ccccc2c1)C(C)C
composite z-score [1]: 0.787
composite z-score [2]: 1.09
composite z-score [3]: 0.329
composite z-score [4]: 0.807
composite z-score [5]: 1.42
composite z-score [6]: 2.01
z-score [7]: 1.02
composite z-score (Lefty1): 1.2
composite z-score [8]: 1.29
z-score [9]: -1.47 (inactive)
composite z-score [10]: 0.782
z-score [11]: -2.31 (inactive)
z-score [12]: -0.454 (inactive)
z-score [13]: 1.69 (inactive)
z-score [14]: 0.628 (inactive)
composite z-score [15]: 1.62
composite z-score [16]: 0.0422
composite z-score (Torsin-1A (Homo sapiens) [17]): 0.199
composite z-score (Torsin-1A (Homo sapiens) [18]): 0.128
composite z-score [19]: 2

O=C(NCCN1CCOCC1)[C@@H]1c2ccccc2C(=O)N(Cc2ccccc2)[C@H]1c1ccc(CO)cc1
composite z-score [1]: -0.87
composite z-score [2]: -0.611
composite z-score [3]: -0.668
composite z-score [4]: 0.143
composite z-score [5]: 0.321
composite z-score [6]: -0.447
z-score [7]: 0.829
composite z-score (Lefty1): -0.665
composite z-score [8]: -0.3
z-score [9]: 1.36 (inactive)
composite z-score [10]: -0.817
z-score [11]: -1.62 (inactive)
z-score [12]: -0.996 (inactive)
z-score [13]: 0.145 (inactive)
z-score [14]: -0.674 (inactive)
composite z-score [15]: 1.49
composite z-score [16]: -0.0719
composite z-score (Torsin-1A (Homo sapiens) [17]): -1.46
composite z-score (Torsin-1A (Homo sapiens) [18]): -0.21
composite z-score [19]: -1.67

C=CCNC(=O)[C@H]1[C@@H]2C(=O)O[C@@H](c3ccccc3)[C@@H](c3ccccc3)N2[C@@H](c2ccc(OCCO)cc2)[C@]12C(=O)Nc1ccc(C#CCNC(N)=O)cc12
composite z-score [1]: -0.293
composite z-score [2]: 1.15
composite z-score [3]: 0.0494
composite z-score [4]: 0.936
composite z-score [5]: 1.41
composite z-score [6]: 1.05
z-score [7]: -0.837
composite z-score (Lefty1): 0.767
composite z-score [8]: 0.912
z-score [9]: -0.0338 (inactive)
composite z-score [10]: 0.314
z-score [11]: -0.384 (inactive)
z-score [12]: -0.78 (inactive)
z-score [13]: 0.559 (inactive)
z-score [14]: 0.123 (inactive)
composite z-score [15]: 0.756
composite z-score [16]: 0.0857
composite z-score (Torsin-1A (Homo sapiens) [17]): 0.207
composite z-score (Torsin-1A (Homo sapiens) [18]): 0.125
composite z-score [19]: 1.61

CN(C)C(=O)[C@]1(CCS(=O)(=O)c2ccccc2)N=C(c2ccc(OCCCO)cc2)O[C@@H]1c1ccccc1
composite z-score [1]: 1.57
composite z-score [2]: 1.26
composite z-score [3]: 1.23
composite z-score [4]: 1
composite z-score [5]: 1.29
composite z-score [6]: 0.345
z-score [7]: 0.17
composite z-score (Lefty1): 0.476
composite z-score [8]: -0.0414
z-score [9]: 0.396 (inactive)
composite z-score [10]: 0.995
z-score [11]: -2.87 (inactive)
z-score [12]: -1.52 (inactive)
z-score [13]: 1.42 (inactive)
z-score [14]: 1.1 (inactive)
composite z-score [15]: 1.22
composite z-score [16]: 0.204
composite z-score (Torsin-1A (Homo sapiens) [17]): 0.957
composite z-score (Torsin-1A (Homo sapiens) [18]): 0.831
composite z-score [19]: -0.707

COC(=O)C(CC#Cc1ccc2c(c1)[C@]1(C(=O)N2)[C@H](c2ccc(O)cc2)N2[C@H](c3ccccc3)[C@H](c3ccccc3)OC(=O)[C@H]2[C@@H]1C(=O)N1CCCCCCC1)C(=O)OC
composite z-score [1]: 0.792
composite z-score [2]: 1.23
composite z-score [3]: 1.47
composite z-score [4]: 0.945
composite z-score [5]: 1.43
composite z-score [6]: 1.4
z-score [7]: 1.21
composite z-score (Lefty1): 0.966
composite z-score [8]: 1.35
z-score [9]: -1.99 (inactive)
composite z-score [10]: 0.851
z-score [11]: -3.72 (inactive)
z-score [12]: -1.77 (inactive)
z-score [13]: -0.0515 (inactive)
z-score [14]: -0.507 (inactive)
composite z-score [15]: 1.26
composite z-score [16]: 1.36
composite z-score (Torsin-1A (Homo sapiens) [17]): 0.78
composite z-score (Torsin-1A (Homo sapiens) [18]): 0.592
composite z-score [19]: 0.777

NC(=O)N1C(=O)C2C(C1=O)C1C=C(CCCO)C2C(C2CC2)N1Cc1cccc(OC(F)(F)F)c1 (stereo not given)
composite z-score [1]: 0.589
composite z-score [2]: 0.469
composite z-score [3]: -0.0719
composite z-score [4]: 0.948
composite z-score [5]: 0.173
composite z-score [6]: -0.314
z-score [7]: 0.541
composite z-score (Lefty1): 0.341
composite z-score [8]: 0.94
z-score [9]: -1.4 (inactive)
composite z-score [10]: -0.352
z-score [11]: -0.458 (inactive)
z-score [12]: 1.35 (inactive)
z-score [13]: 0.522 (inactive)
z-score [14]: 1.62 (inactive)
composite z-score [15]: -0.439
composite z-score [16]: -0.182
composite z-score (Torsin-1A (Homo sapiens) [17]): 1.51
composite z-score (Torsin-1A (Homo sapiens) [18]): 1.59
composite z-score [19]: 0.393

CC(C)C[C@@H]1NC(=O)[C@H]2C[C@@H](C(=O)NCCCCCN)[C@@H](c3cccc(OCCO)c3)N2C1=O
composite z-score [1]: 1.22
composite z-score [2]: 0.334
composite z-score [3]: -0.0639
composite z-score [4]: 0.133
composite z-score [5]: -0.214
composite z-score [6]: 0.181
z-score [7]: 0.34
composite z-score (Lefty1): -0.813
composite z-score [8]: 0.817
z-score [9]: -1.07 (inactive)
composite z-score [10]: -0.0295
z-score [11]: -0.707 (inactive)
z-score [12]: -0.887 (inactive)
z-score [13]: 0.273 (inactive)
z-score [14]: -0.673 (inactive)
composite z-score [15]: -0.174
composite z-score [16]: -0.008
composite z-score (Torsin-1A (Homo sapiens) [17]): 0.67
composite z-score (Torsin-1A (Homo sapiens) [18]): 0.207
composite z-score [19]: -0.414

CC(C)OC(=O)CC(=O)CC(O)c1ccc([N+](=O)[O-])cc1 (stereo not given)
composite z-score [1]: 0.42
composite z-score [2]: 0.304
composite z-score [3]: -0.0134
composite z-score [4]: -0.434
composite z-score [5]: -0.134
composite z-score [6]: -0.404
z-score [7]: 0.276
composite z-score (Lefty1): -0.006
composite z-score [8]: 0.518
z-score [9]: 0.419 (inactive)
composite z-score [10]: 0.0008
z-score [11]: -0.824 (inactive)
z-score [12]: 0.402 (inactive)
z-score [13]: 1.03 (inactive)
z-score [14]: 1.59 (inactive)
composite z-score [15]: -0.402
composite z-score [16]: -0.0044
composite z-score (Torsin-1A (Homo sapiens) [17]): 0.913
composite z-score (Torsin-1A (Homo sapiens) [18]): 0.113
composite z-score [19]: -0.514

COCCOC(=O)N1C(=O)[C@@]2(c3cc(C#Cc4ccc(OC)cc4)ccc31)[C@H](C(=O)NC[C@H](O)c1ccccc1)[C@H]1C(=O)O[C@H](c3ccccc3)[C@H](c3ccccc3)N1[C@@H]2c1ccc(OCCO)cc1
composite z-score [1]: 1.24
composite z-score [2]: 1.2
composite z-score [3]: -0.103
composite z-score [4]: 0.801
composite z-score [5]: 1.29
composite z-score [6]: 1.01
z-score [7]: -1.77
composite z-score (Lefty1): 1.15
composite z-score [8]: 0.815
z-score [9]: -0.459 (inactive)
composite z-score [10]: 0.76
z-score [11]: -5.48 (inactive)
z-score [12]: -1.73 (inactive)
z-score [13]: -1.42 (inactive)
z-score [14]: -0.544 (inactive)
composite z-score [15]: 0.277
composite z-score [16]: 0.0184
composite z-score (Torsin-1A (Homo sapiens) [17]): 0.161
composite z-score (Torsin-1A (Homo sapiens) [18]): 0.963
composite z-score [19]: 1.62
